For 29 compounds, outcome and activity change results are on record in PubChem BioAssay AID743364 (National Center for Advancing Translational Sciences (NCATS), 2014).

Active and inactive are the calls of the source. Calls come from the whole dose curve; as a rule, active = well fitted curve in the direction sought with a large enough effect; inactive = no such curve, though single readings can be large or run the other way.

This test can be described thus: qHTS profiling of inhibitors of Plasmodium falciparum (3D7) proliferation (acoustic dispense). Conditions: P. falciparum 3D7 in erythrocytes, SYBR Green, 72 h; series mostly up to 49.8 µM. Background: In qHTS, concentration-response curves come from the screen itself.
Regarding `COc1ccc(-c2ccc3ncc4c(c3c2)n(-c2ccc(N3CCNCC3)c(C(F)(F)F)c2)c(=O)n4C)cn1`, the call was inactive.
As to `CCc1nc(N)nc(N)c1-c1ccc(Cl)cc1`, the compound was called inactive.
As to `CC(Sc1nc2ccccc2[nH]1)C(=O)NN=Cc1cc(Br)ccc1O` (centres undefined), the activity change was 28.2% [at 4.15 µM] (inactive).
With `Nc1cccc(-c2csc(NC(=O)CCCCCCC(=O)NO)n2)c1`, the compound was called inactive.
With `C[C@H](Cn1cnc2c(N)ncnc21)OCP(=O)(O)O`, the compound was called inactive.
`COc1ccc(-c2cc3c(C)nc(N)nc3n(C3CCC(OCCO)CC3)c2=O)cn1` (centres undefined): the result was inactive.
Still for that read-out and setting: then `Cc1[nH]c2ccccc2c1CCNCc1ccc(C=CC(=O)NO)cc1`, with “inactive”; and `CCS(=O)(=O)Nc1ccc2[nH]c(O)c(C(=Nc3ccc(CN4CCCCC4)cc3)c3ccccc3)c2c1`, with “inactive”; and `COc1ccc2cc3[n+](cc2c1OC)CCc1cc2c(cc1-3)OCO2`, with “inactive”.
Still for that read-out and setting: then `Clc1ccc2c(N3CCN(CCCN4CCN(c5ccnc6cc(Cl)ccc56)CC4)CC3)ccnc2c1`, with “inactive”.
Regarding `CC[C@H]1CN2CCc3cc(OC)c(OC)cc3[C@H]2C[C@@H]1C[C@@H]1NCCc2cc(OC)c(OC)cc21`, the compound was classed as inactive.
On the same count and under the same terms, then `COc1cc(NC(C)CCCN)c2ncccc2c1` (centres undefined), with “inactive”.
The same measure, in the same setting: then `COCCn1c2c([n+](Cc3cnccn3)c1C)C(=O)c1ccccc1C2=O`, with “inactive”.
Same read-out and setting: then `CC(C)n1nc(-c2ccc3oc(N)nc3c2)c2c(N)ncnc21`, with “inactive”; and `CC(C=CC(=O)NO)=C[C@@H](C)C(=O)c1ccc(N(C)C)cc1`, with “inactive”.
For the compound `CCn1nnc2c(N3CCOCC3)nc(-c3ccc(NC(=O)Nc4ccc(C(=O)N5CCN(C)CC5)cc4)cc3)nc21`, the call was inactive.
In the case of `CCc1cc(Nc2nccc(-c3c(-c4ccc(OC)c(C(=O)Nc5c(F)cccc5F)c4)nc4ccccn34)n2)c(OC)cc1N1CCC(N2CCN(S(C)(=O)=O)CC2)CC1`, the compound was classed as inactive.
The same measure, in the same setting: to `CCOC(=O)[C@H](CCc1ccccc1)N[C@H]1CS[C@H](c2cccs2)CN(CC(=O)O)C1=O` belongs “inactive”; to `COC(=O)[C@]12CCC(C)(C)C[C@@H]1[C@@H]1C(=O)C=C3[C@@]4(C)C=C(C#N)C(=O)C(C)(C)[C@@H]4CC[C@@]3(C)[C@]1(C)CC2`, “inactive”.
On the same count and under the same terms, to `CC(C)Oc1cc(Nc2nc(N[C@@H](C)c3ccc(F)cn3)ncc2Cl)[nH]n1` belongs “inactive”.
Still for that read-out and setting: to `CSc1cccc(Nc2ncc3cc(-c4c(Cl)cccc4Cl)c(=O)n(C)c3n2)c1` belongs “inactive”.
For `CCN(CC)Cc1cc(Nc2ccnc3cc(Cl)ccc23)ccc1O`, the compound was called inactive.
Still for that read-out and setting: then `c1cncc(CN2CCC(n3ncc4c(N5CCOCC5)nc(-c5ccc6[nH]ccc6c5)nc43)CC2)c1`, with “inactive”; and `C[C@H]1Cc2c([nH]c3cc(Cl)c(F)cc23)[C@@]2(N1)C(=O)Nc1ccc(Cl)cc12`, with “inactive”.
Same read-out and setting: to `CN(C(=O)OC(C)(C)C)[C@@H](Cc1ccc(O[S+](=O)([O-])c2cccc3cnccc23)cc1)C(=O)N1CCN(C(=O)OCc2ccccc2)CC1` belongs “inactive”; to `CCNC(=O)c1noc(-c2cc(C(C)C)c(O)cc2O)c1-c1ccc(CN2CCOCC2)cc1`, “inactive”; to `CCC[C@H](Nc1nc(-c2ccc(NC(=O)NCC)c(OC)c2)ncc1C)c1cccnc1`, “inactive”.
In the case of `O=C1c2c(O)ccc(O)c2C(=O)c2c(NCCNCCO)ccc(NCCNCCO)c21`, the call was inactive.
Still for that read-out and setting: to `Cc1cn(-c2cc(NC(=O)c3ccc(C)c(Nc4nccc(-c5cccnc5)n4)c3)cc(C(F)(F)F)c2)cn1` belongs “inactive”.
